ST2 inh – IL1RL1 inhibition. AlphaLISA ST2-Fc/biotin-IL-33 interaction, 1 h. 78,000 tested, 2.3% active. inhibition, % for hits at 17 µM. Q01638. AID 1259354; in the data active = inhibition above about 30%
Target sequence (Q01638 whole entry, looked up): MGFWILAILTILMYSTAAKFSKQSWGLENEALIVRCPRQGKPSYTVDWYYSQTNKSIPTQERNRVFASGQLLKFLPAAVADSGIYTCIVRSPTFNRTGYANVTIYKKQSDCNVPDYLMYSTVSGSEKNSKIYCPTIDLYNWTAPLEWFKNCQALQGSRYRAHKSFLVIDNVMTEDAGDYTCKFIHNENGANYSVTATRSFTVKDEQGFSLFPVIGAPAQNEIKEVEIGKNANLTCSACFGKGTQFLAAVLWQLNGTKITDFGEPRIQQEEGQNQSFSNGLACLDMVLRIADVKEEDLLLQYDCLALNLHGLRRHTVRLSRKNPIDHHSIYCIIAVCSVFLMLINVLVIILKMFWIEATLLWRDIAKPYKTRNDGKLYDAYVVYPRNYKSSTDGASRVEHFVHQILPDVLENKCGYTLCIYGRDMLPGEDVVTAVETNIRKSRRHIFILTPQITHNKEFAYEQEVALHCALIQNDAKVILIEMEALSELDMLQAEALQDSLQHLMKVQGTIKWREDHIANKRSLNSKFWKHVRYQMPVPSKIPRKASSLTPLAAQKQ
* hit, by the source's call; ! = not active in a repeat. The sample as a whole holds a higher share of hits than the screen did.

How did Cc1ccccc1OCCCCN1CCCCC1 do in these assays?
ST2 inh: inactive

Results for COc1ccc(NC(=O)CCC2CCCN(C(=O)C3=CC(=O)CC(C)(C)O3)C2)cc1Cl (stereo not given) ?
ST2 inh: inactive

What do the screens show for `COc1cc(/C=C2\N=C(SC)SC2=O)cc(OC)c1OC`?
ST2 inh: 30%*

Results for CSc1ccc(C2Nc3ccccc3C(=O)N2c2ccc(C)cc2)cc1 (stereo not given) ?
ST2 inh: inactive

How did O=c1/c(=C/c2ccncc2)sc2n1CN(c1ccc3c(c1)OCO3)CN=2 do in these assays?
ST2 inh: inactive

Results for Cc1nc2ccccc2c2c1C(=O)N(c1ccc3c(c1)OCO3)C2=O ?
ST2 inh: 51%*

Results for COc1ccc(CCNc2oc(COc3ccc(OC)cc3)nc2C#N)cc1 ?
ST2 inh: 36%*

How did Cc1ccc(Cn2c(=O)n(-c3ccccc3)c(=O)c3sccc32)cc1 do in these assays?
ST2 inh: inactive

How did Cn1c(N2CCCCC2)nc2c1c(=O)n(Cc1ccc(F)cc1)c(=O)n2C do in these assays?
ST2 inh: inactive

Results for O=C(O)C1CC(=O)N(Cc2ccc(Cl)cc2)C(=Nc2ccccc2)S1 (stereo not given) ?
ST2 inh: inactive

Results for Cc1c(Cl)c(C)c([N+](=O)[O-])c(O)c1C=Nc1ccc(F)cc1 ?
ST2 inh: inactive

How did CC1=C(C(N)=O)C(c2ccc(O)cc2)n2nc(SCc3ccccc3)nc2N1 (stereo not given) do in these assays?
ST2 inh: inactive

How did NC(=O)CSc1nc2c([nH]c3ccccc32)c(=O)n1-c1cccc(Cl)c1 do in these assays?
ST2 inh: inactive

Results for CCOc1ccccc1CN1CCC(N2CCCCC2)CC1 ?
ST2 inh: inactive

What do the screens show for `CN(C)CC(=O)Nc1ccc(Cl)cc1`?
ST2 inh: inactive

How did COc1cc(/C=C2/SC(=O)NC2=O)c([N+](=O)[O-])cc1OC do in these assays?
ST2 inh: inactive

Results for c1cn(-c2ccc(-c3noc([C@@H]4CCCN4)n3)cn2)cn1 ?
ST2 inh: inactive

How did CCc1ccc(C(=O)NC(C(=O)O)C(C)C)cc1 (stereo not given) do in these assays?
ST2 inh: inactive

How did O=C1NCCN1CCNCc1nc(-c2ccco2)no1 do in these assays?
ST2 inh: inactive

Results for Cc1cc(C)n2nc(SCc3ccccc3Cl)nc2n1 ?
ST2 inh: inactive

Results for O=C(COC(=O)c1ccc(Cl)cc1)c1ccc(Br)cc1 ?
ST2 inh: inactive

How did COc1cccc(/C=C2/C(=O)NN(c3ccccc3)C2=O)c1OC do in these assays?
ST2 inh: inactive

Results for O=C(Nc1ccccc1I)c1ccc(Cl)cc1[N+](=O)[O-] ?
ST2 inh: 30%*

What do the screens show for `COCCOc1ccc(C(=O)N[C@@H]2CN(C(=O)NCc3ccccc3)CCC[C@H]2O)cc1`?
ST2 inh: inactive

What do the screens show for `Cc1ccc(-n2ncc3c(N(C)Cc4ccccc4)ncnc32)c(C)c1`?
ST2 inh: inactive

Results for O=C(CN1C(=O)/C(=C\c2cccc(Cl)c2)Sc2ccccc21)NCCN1CCOCC1 ?
ST2 inh: 36%*

What do the screens show for `CC(C)NC(=O)N1CCC[C@@H](O)[C@H](NC(=O)c2ccc(OCc3ccccc3)cc2)C1`?
ST2 inh: inactive

What do the screens show for `Cc1ncc2c(c1CNC(=O)/C=C/c1cccs1)CCN(C(=O)COc1ccccc1)C2`?
ST2 inh: inactive

Results for Cc1cccc(NC(=O)c2ccccc2)c1 ?
ST2 inh: inactive

What do the screens show for `CC(=O)N1/C(=C/c2ccc(N(C)C)cc2)C(=O)c2ccccc21`?
ST2 inh: 66%*

What do the screens show for `Cc1ccc(S(=O)(=O)N2CCc3ccccc32)cc1[N+](=O)[O-]`?
ST2 inh: 36%*

What do the screens show for `Cc1ccc(-c2csc(NC(=O)c3cc(=O)c4ccccc4o3)n2)cc1C`?
ST2 inh: inactive

Results for COc1ccccc1NS(=O)(=O)c1ccc(NC(C)=O)cc1 ?
ST2 inh: inactive

What do the screens show for `COc1cccc(NC(=O)N[C@H]2C[C@@H](c3nc(-c4ccccc4)no3)N(C)C2)c1`?
ST2 inh: inactive

Results for COc1ccc(C(=O)C2CCCN(C(=O)CSc3ncccn3)C2)cc1F (stereo not given) ?
ST2 inh: inactive

How did O=C1NN(c2ccc(Cl)c(Cl)c2)C(=O)/C1=C\c1ccc(-c2cccc(C(=O)O)c2)o1 do in these assays?
ST2 inh: inactive

How did Cc1nn(-c2ccccn2)c2c1C(=O)/C(=C/Nc1ccc([N+](=O)[O-])cc1Br)CC2 do in these assays?
ST2 inh: inactive

Results for COc1cccc(NS(=O)(=O)c2ccc3c(c2)c(=O)n(C)c(=O)n3C)c1 ?
ST2 inh: inactive

Results for CCOC(=O)c1[nH]c(C)c(C(=O)NC2CCCN(CCCc3ccccc3)C2)c1C (stereo not given) ?
ST2 inh: inactive

How did O=[N+]([O-])c1ccc(C2Nc3cc(Cl)cc(Cl)c3C3C=CCC32)cc1 (stereo not given) do in these assays?
ST2 inh: 32%*

How did COc1cc(OC)cc(C(=O)OCc2nc3ccccc3s2)c1 do in these assays?
ST2 inh: inactive

How did CC(C)(C)NC(=O)CN1C(=O)S/C(=C\c2ccccc2)C1=O do in these assays?
ST2 inh: inactive

Results for Cc1nnc(-c2ccccc2-c2cc(N)nc3[nH]ccc23)o1 ?
ST2 inh: inactive

What do the screens show for `CCCN(CCC)S(=O)(=O)c1cccc2nonc12`?
ST2 inh: inactive

How did Cc1nc2sc(C(c3ccc(Cl)cc3)N3CCCCC3)c(O)n2n1 (stereo not given) do in these assays?
ST2 inh: inactive

What do the screens show for `CCc1ccc(NS(=O)(=O)c2ccc(OC)c(OC)c2)cc1`?
ST2 inh: inactive

Results for CCN(CC)c1ccc(C2C3=C(CC(C)(C)CC3=O)Nc3nc(SC)[nH]c(=O)c32)cc1 (stereo not given) ?
ST2 inh: inactive

What do the screens show for `CCCCSc1nnc(-c2ccccc2N)c(=O)[nH]1`?
ST2 inh: inactive

What do the screens show for `CCc1ccc(NC(=O)CN2C(=O)CC(c3ccccc3)=Nc3ccccc32)cc1`?
ST2 inh: inactive

Results for COc1cccc(N(C(C)=O)C2=C(NC3CCCCC3)C(=O)c3ccccc3C2=O)c1 ?
ST2 inh: 38%*

Results for COC(=O)[C@@H]1Cc2ncn(Cc3ccc(OC)cc3)c2CN1Cc1ccc(OC)cc1 ?
ST2 inh: 89%*

How did CCOc1ccc(-c2cn(-c3ccc(C)cc3)c(=O)[nH]2)cc1Cl do in these assays?
ST2 inh: inactive

What do the screens show for `COc1ccc(C=C2c3cc([N+](=O)[O-])cc([N+](=O)[O-])c3-c3c2cc([N+](=O)[O-])cc3[N+](=O)[O-])cc1`?
ST2 inh: 51%*

How did Cc1cccc(C)c1NC(=O)CSc1ccc(C(F)(F)F)cn1 do in these assays?
ST2 inh: inactive

How did Nc1nc(COc2ccccc2Cl)nc(N2CCOCC2)n1 do in these assays?
ST2 inh: inactive

Results for CCOc1ccc2sc(C=NCc3ccco3)c(O)c2c1 ?
ST2 inh: 31%*

From PubChem BioAssay
